According to PubChem BioAssay (NCATS):
The source made the active and inactive calls. Calls follow the shape of the dose curve; as a rule, active = well fitted curve in the direction sought with a large enough effect; inconclusive = small, poorly fitted or top-dose-only effect, or another doubt; inactive = no such curve, though single readings can be large or run the other way.

Target: alpha-glucosidase (Oryza sativa, rice) (UniProt Q653V4)
Assay: Counterscreen for Glucocerebrosidase Inhibitors: qHTS Assay for Rice alpha-Glucosidase at pH 5.0 (AID 997);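 also: 0% = full activity with enzyme and -100% = basal without enzyme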
Settings: rice alpha-glucosidase enzyme activity; series mostly up to 76.9 µM; activity change, negative = inhibition: at the top concentration
Description: NIH Chemical Genomics Center [NCGC]
NIH Molecular Libraries Screening Centers Network [MLSCN]
PI Name: Zheng, Wei [NIH]
Alpha-glucosidase is responsible for hydrolysis of terminal, non-reducing 1,4-linked alpha-D-glucose residues with release of alpha-D-glucose. It is a lysosomal hydrolase that is required for the degradation of a small percentage (1-3%) of cellular glycogen in human. Deficiency of this enzyme results in glycogen-storage disease type II (GSDII), also referred to as Pompe disease, an autosomal recessive disorder. Structurally normal glycogen is accumulated in lysosomes and cytoplasm in affected patients, primarily in muscle tissues. Excessive glycogen storage within lysosomes may interrupt normal functioning of other organelles and leads to cellular injury. In turn, this leads to enlargement and dysfunction of the entire organ involved (eg, cardiomyopathy and muscle weakness).
It has reported that the improper folding and trafficking of alpha-glucosidase resulted from the genetic mutations may account for a significant number of Prope patients. […] We optimized this alpha-glucosidase assay in 1536-well plate format for identifying the novel small molecule inhibitors with the structures other than the sugar analogs in order to develop the new pharmacological chaperones.
NCGC Assay Protocol Summary:
This is a fluorogenic enzyme assay with 4-methylumbelliferyl-alpha-D-pyranoside as the substrate and rice alpha-glucosidase as the enzyme preparation. Upon the hydrolysis of this fluorogenic substrate, the resulting product, 1. 4-methyllumbelliferone, can be excited at 365 nm and emits at 440 nm which can be detected by a standard fluorescence plate reader. Data were normalized to the controls for basal activity (without enzyme) and 100% activity (with enzyme). In the AC50 values were determined from concentration-response data modeled with the standard Hill equation.
Assay buffer: 50 mM citric acid, 0.005% Tween-20, pH 5.0. (pH 5.0 is an optimal condition for this enzyme assay)
1536-well assay protocol for the human alpha-glucosidase:
(1) Add 2 ul/well of enzyme (4 nM final)
(2) Add 23 nL compounds in DMSO solution. The final titration was 0.7 nM to 77 uM.
(3) Add 1 ul of substrate (400 uM final)
(4) Incubate at room temperature for 20 min.
(5) Add 2 ul stop solution (1M NaOH and 1M Glycine mixture, pH 10)
(6) Detect the assay plate in a ViewLux plate reader (PerkinElmer) with Ex=365 nm and Em=440nm.
Keywords: Alpha-glucosidase, Prope Disease, pharmacological chaperone, chaperone therapy, high throughput screening, alpha-glucosidase inhibitor, MLSMR, MLSCN, NIH Roadmap, qHTS and NCGC

Compound	activity change, negative = inhibition	outcome
NCCc1c[nH]c2ccccc12	-1.56% (inactive)	–
CCCN1CCC[C@H](c2cccc(O)c2)C1	–	inactive
NC(N)=NOCCC(N)C(=O)O (stereo unspecified)	-3.19% (inactive)	–
C#CCOC(=O)C1=CCCN(C)C1	-1.44% (inactive)	–
CCCN1CCO[C@@H]2c3cc(O)ccc3OC[C@H]21	–	inactive
S=C(NC1CCCCC1)N1CCC(c2cnc[nH]2)CC1	-2.18% (inactive)	–
CNCCc1ccc(O)c(O)c1	-5.14% (inactive)	–
Cc1c(C(=O)c2cccc3ccccc23)c2cccc3c2n1[C@H](CN1CCOCC1)CO3	-16% (inactive)	–
CC(=O)NCCc1c[nH]c2ccccc12	-3.46% (inactive)	–
CCCCc1ccc(C(=O)O)nc1	1.94% (inactive)	–
c1ccc(CCCN2CCN(CCOC(c3ccccc3)c3ccccc3)CC2)cc1	-8.27% (inactive)	–
CN[C@@H]1C[C@@H](c2ccc(Cl)c(Cl)c2)c2ccccc21	-3.03% (inactive)	–
Cn1cnc(CCN)c1	-2.7% (inactive)	–
NCc1cc(=O)[nH]o1	-1.28% (inactive)	–
O=C1CCCN1CC#CCN1CCCC1	-0.585% (inactive)	–
O=C(O)Cc1cnc[nH]1	0.33% (inactive)	–

Compound	activity change, negative = inhibition	outcome
C[C@]12N[C@H](Cc3ccccc31)c1ccccc12	–	inactive
Cc1nccc2c1[nH]c1ccccc12	0.544% (inactive)	–
CNCCc1c[nH]c2ccc(O)cc12	0.268% (inactive)	–
CC[C@@]1(O)C(=O)OCc2c1cc1n(c2=O)Cc2cc3ccccc3nc2-1	139% (inactive)	–
C[C@@H]1O[C@H](C[N+](C)(C)C)C[C@H]1O	-2.74% (inactive)	–
c1ccc2sc(C3(N4CCCCC4)CCCCC3)cc2c1	-4.65% (inactive)	–
NC(=NCCC[C@H](N)C(=O)O)N[N+](=O)[O-]	1.84% (inactive)	–
COc1ccc2c(c[n+](C)c3c4cc5c(cc4ccc23)OCO5)c1OC	-1.4% (inactive)	–
O=C(O)CC[N+](=O)[O-]	0.891% (inactive)	–
CC(C)Oc1cccnc1N(C)C1CCN(Cc2ccccc2)CC1	-3.83% (inactive)	–
NCCc1c[nH]c2ccc(O)cc12	3.94% (inactive)	–
CCCN(CCC)[C@@H]1CCc2ccc(O)cc2C1	–	inactive
Clc1cnc(Oc2ccc(Oc3ncc(Cl)cc3Cl)cc2)c(Cl)c1	-1.43% (inactive)	–
Cc1nc(-c2ccc(-c3ccc(C(=O)N4CCc5cc6c(cc54)C4(CCN(C)CC4)CO6)cc3)c(C)c2)no1	-6.25% (inactive)	–
CC1=NN=C(c2ccc(N)cc2)c2cc3c(cc2C1)OCO3	-1.23% (inactive)	–
